Test results published in PubChem BioAssay.

target: Left-right determination factor 2 (Homo sapiens) (UniProt O00292); test: LEFTY2 binders on small-molecule microarrays, primary screen, biochemical, small-molecule microarray, 635 nm fluorescence scan (AID 1110); conditions: LEFTY2 binding, higher = more signal
Sequence (O00292 whole entry, looked up): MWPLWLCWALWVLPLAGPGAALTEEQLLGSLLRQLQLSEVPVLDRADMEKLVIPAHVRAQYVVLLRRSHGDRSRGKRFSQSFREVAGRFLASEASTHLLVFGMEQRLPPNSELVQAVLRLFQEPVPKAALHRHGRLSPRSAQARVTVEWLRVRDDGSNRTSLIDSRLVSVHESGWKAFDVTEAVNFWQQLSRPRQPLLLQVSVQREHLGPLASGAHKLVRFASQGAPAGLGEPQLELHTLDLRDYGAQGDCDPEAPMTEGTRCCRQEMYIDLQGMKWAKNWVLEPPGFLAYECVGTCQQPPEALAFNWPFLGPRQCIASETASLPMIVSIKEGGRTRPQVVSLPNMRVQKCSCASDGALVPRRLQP

Structure (SMILES) | composite z-score
O=C(O)[C@@H]1[C@@H]2C(=O)N(c3ccccc3)C(=O)[C@@H]2C[C@@H]1Sc1ccccc1 | -0.603
CCCCN1CC=CC23O[C@@H]4/C=C\CCC(C)OC(=O)C4[C@H]2C(=O)N(CCCO)[C@@H]3C1=O (some centres undefined) | -0.949
CN(C)C(=O)[C@]1(CCC(=O)OC(C)(C)C)N=C(c2ccc(OCCCO)cc2)O[C@@H]1c1ccccc1CN=[N+]=[N-] | -0.502
CCCCCC1=C2CNC(C)(C(=O)OC)C=C2C(C)C1=O (centres undefined) | -0.37
CCOC(=O)C[C@H]1[C@H](OC(=O)c2cc3ccccc3oc2=O)[C@@H](NC(=O)c2ccc3ccccc3n2)c2cc(OCCCO)ccc2N1C(=O)Cc1ccc(OC)cc1 | 0.735
CS(=O)(=O)CCOC(=O)C1=CC(CCCO)=CC(c2ccc(CN3CCCC3)cc2)N(Cc2sc3ccccc3c2Cl)C=C1C(=O)OCCS(C)(=O)=O (centres undefined) | 1.12
NC(=O)NCC#Cc1ccc2c(c1)[C@]1(C(=O)N2)[C@H](c2ccccc2OCCO)N2[C@H](c3ccccc3)[C@H](c3ccccc3)OC(=O)[C@H]2[C@@H]1C(=O)NC[C@H](O)c1ccccc1 | -0.568
CC(C)N1C(=O)c2ccccc2[C@@H](C(=O)NCCN2CCOCC2)[C@@H]1c1ccc(CO)cc1 | -2.07
COCCOC(=O)N1C(=O)[C@@]2(c3cc(C#CC4=CCCCC4)ccc31)[C@H](C(=O)Nc1nc3ccccc3s1)[C@H]1C(=O)O[C@H](c3ccccc3)[C@H](c3ccccc3)N1[C@@H]2c1ccc(O)cc1 | 0.647
COc1ccc(CCNC(=O)[C@@]2(Sc3ccc(C)cc3)CC(=O)N(Cc3ccccc3C(F)(F)F)[C@@H]2c2ccc(CO)cc2I)cc1 | -1.5
COc1ccc([Si](C)(C)[C@H]2[C@H](CC(=O)N3CCC[C@H]3CO)O[C@@]3(C(=O)N(Cc4ccc(N5CCOC5=O)cc4)c4ccccc43)[C@@H]2C)cc1 | 0.75
COc1cc(OC)c(C(O)C2C=CC3C(=O)N(Cc4ccccc4)C(=O)C3N2n2cnnc2)cc1Br (centres undefined) | -0.6
[N-]=[N+]=Nc1ccccc1C[C@@]1(C(=O)N2CCOCC2)N=C(c2ccc(OCCCO)cc2)O[C@@H]1c1ccccc1 | -0.0238
Cc1ccc(C(C)CC(O)C2C=CC3C(=O)N(c4ccccc4)C(=O)C3N2Nc2ccccc2)o1 (centres undefined) | 0.285
CCOC(=O)C[C@H]1[C@H](OC(=O)c2ccc(C(=O)c3ccccc3)cc2)[C@@H](NC(=O)c2ccc(-c3ccccc3)cc2)c2cc(OCCCO)ccc2N1C(=O)Cc1ccc(OC)cc1 | 0.176
CCOC(=O)C1=C[C@@H](C(C)C)N(S(=O)(=O)c2ccc(C)cc2)[C@H]1c1ccc(C(F)(F)F)cc1 | 0.499
C=C[C@H]1C(C(=O)OCC)=CC[C@@H](c2ccccc2)N1S(=O)(=O)c1ccc(C)cc1 | 0.0641
CCCCCCCCCCC(O)C1C=CC2C(=O)N(c3ccccc3)C(=O)C2N1Nc1ccc(C#N)cc1 (centres undefined) | -0.157
O=C1C[C@]2(c3ccc([N+](=O)[O-])cc3)C(=O)N(C3CC3)c3cc(CO)ccc3[C@H]2N1CC12CC3CC(CC(C3)C1)C2 | -1.6
C=C[C@H](C)[C@H](OC(=O)Nc1ccc(SC)cc1)c1ccc(OCCO)cc1 | -0.0482
O=C1OCCC=C[C@H]2OC34C=CCN(c5ccc6ccccc6c5)C(=O)[C@H]3N(CCCO)C(=O)[C@@H]4C12 (some centres undefined) | -1.31
CCCCN1CC=CC23O[C@@H]4/C=C\CCCOC(=O)C4[C@H]2C(=O)N(CCO)[C@@H]3C1=O (some centres undefined) | -1.51
COc1cc2c(cc1O)C(c1cccs1)N(Cc1cc3c(cc1Br)OCO3)CC2 (centres undefined) | 0.236
CCCC[C@@H](O)C1=C(COc2ccccc2)C[C@H]2C(=O)N(Cc3ccccc3)C(=O)[C@H]2[C@H]1CO | 0.321
COc1cc(C(O)C2C=CC3C(=O)N(C)C(=O)C3N2Nc2ccccc2)cc(OC)c1OC (centres undefined) | -0.129
COCCOC(=O)N1C(=O)[C@@]2(c3cc(C#CCCO)ccc31)[C@H](c1ccc(OCCO)cc1)N1[C@H](c3ccccc3)[C@H](c3ccccc3)OC(=O)[C@H]1[C@@H]2C(=O)Nc1nc2ccccc2s1 | 0.95
C=CCNC(=O)[C@@H]1[C@H]2C(=O)O[C@H](c3ccccc3)[C@H](c3ccccc3)N2[C@H](c2ccc(OCCO)cc2)[C@@]12C(=O)N(C(=O)OCCOC)c1ccc(C#Cc3ccc(OC)cc3)cc12 | 0.399
N#Cc1ccc(NN2C(C(O)c3ccc(Br)cc3)C=CC3C(=O)N(c4ccccc4)C(=O)C32)cc1 (centres undefined) | 0.503
CCCC=C(CCC)[C@@H](NC(=O)C(C)(C)C)c1ccc(C(=O)OC)cc1 | -0.494
